Here are results for 105 molecules from PubChem BioAssay AID602410 (Johns Hopkins Ion Channel Center, 2012).

Among all 340,000 compounds or so, about 2,800 (0.82%) were called active.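 Rule for the calls: active = B-score under library mean minus 4 SD, starting fluorescence ratio at most library mean plus 5 SD; inactive = the rest.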 The full list was thinned out, with actives kept by preference.

For the experiment, the target named is Potassium channel subfamily K member 3 (Homo sapiens) (UniProt O14649). Kind of experiment: blockers of TASK1 two-pore potassium channel – CHO cells, FluxOR thallium flux, B-score, primary screen (AID 602410).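 For B-score: more negative B-score means stronger inhibition of thallium flux through KCNK3.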 As to conditions: CHO-KCNK3 thallium flux, FluxOR fluorescence, at 10 µM; active compounds read low.
Sequence of Potassium channel subfamily K member 3 (Homo sapiens) (O14649 whole entry, looked up): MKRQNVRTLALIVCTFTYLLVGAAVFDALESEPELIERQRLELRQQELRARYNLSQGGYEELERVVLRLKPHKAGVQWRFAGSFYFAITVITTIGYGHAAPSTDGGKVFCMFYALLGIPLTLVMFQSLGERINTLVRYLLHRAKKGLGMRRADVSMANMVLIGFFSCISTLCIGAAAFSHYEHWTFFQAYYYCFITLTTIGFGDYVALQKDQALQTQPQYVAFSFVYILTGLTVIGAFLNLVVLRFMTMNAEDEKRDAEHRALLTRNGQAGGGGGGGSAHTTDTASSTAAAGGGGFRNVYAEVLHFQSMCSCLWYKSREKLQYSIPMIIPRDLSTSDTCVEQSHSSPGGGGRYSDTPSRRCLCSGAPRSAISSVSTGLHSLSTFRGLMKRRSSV
Turning to `COc1cc(C(c2c(NC(=O)c3ccco3)sc(C)c2C)N2CCOCC2)cc(OC)c1OC` (stereo not given), the B-score result was “inactive”.
To `CC(=O)Nc1ccc(NC(=O)COC(=O)c2ccccc2C(=O)c2ccccc2)cc1` belongs “inactive”; to `CC(NCc1cccs1)C(=O)Nc1cc(Cl)cc(Cl)c1` (stereo not given), -9.85 (active); to `CC(=O)c1c(Nc2ccccc2)sc(C(=O)c2ccccc2)c1C`, “inactive”.
For `O=C(C1CC(=O)N(c2ccc(Br)cc2)C1)N1CCCC1` (stereo not given), the B-score result is “inactive”.
To `O=C(O)Cc1csc(NC(=O)CSc2nnnn2-c2ccc(O)cc2)n1` belongs “inactive”; to `Cc1cc(O)c(NC(=O)c2ccc(C)c([N+](=O)[O-])c2)cc1C`, “inactive”; to `O=C(Nc1cccnc1)c1cc([N+](=O)[O-])ccc1Cl`, “inactive”.
To `O=C(CCn1nnc2ccccc21)OCC(=O)c1ccc([N+](=O)[O-])cc1` belongs “inactive”; to `N#C/C(=C\c1ccccc1)c1n[nH]c(Cn2cncn2)n1`, “inactive”; to `COC(=O)c1cccc(-n2[nH]nnc2=S)c1`, “inactive”.
To `COc1cc(NC(=O)COC(=O)c2cnc(C)cn2)c(C)cc1[N+](=O)[O-]` belongs “inactive”.
In the case of `O=C(N/N=C/c1cccc(O)c1)c1cc2c(ccc3ccccc32)o1`, the B-score result was “inactive”.
As to `COc1ccc(OC)c(C(c2nnnn2C(C)(C)C)N2CCc3ccccc3C2)c1` (stereo not given), the B-score result was “inactive”.
Under `NS(=O)(=O)c1ccc(CCNC(=O)COC(=O)COc2cccc(C(F)(F)F)c2)cc1` stands “inactive”.
To `COc1ccccc1N(CC(=O)N1CCCCC1)S(=O)(=O)c1ccccc1` belongs “inactive”.
Under `CCC(C)(C)n1nnnc1C(c1cccs1)N1CCN(c2nc3ccccc3s2)CC1` (stereo not given) stands -9.57 (active); under `Cc1ccc(C(=O)Nc2ccc3c(c2)OCCO3)cc1S(=O)(=O)N1CCOCC1`, “inactive”; under `O=C(CC(c1ccccc1)c1cc(Cl)ccc1O)NCCN1CCOCC1` (stereo not given), “inactive”.
For the molecule `CC(C(=O)NCC1CCCCC1)N(C)Cc1cccc(Cl)c1` (stereo not given), the B-score is -8.9 (active).
`C=C1CCC(N(O)c2cc(C)on2)C(=C)CCC2C1CC2(C)C` (stereo not given): the B-score result is “inactive”.
In the case of `C=CCSc1nc(Cc2ccc(Cl)cc2)nc2ccccc12`, the B-score entry is “inactive”.
Under `COc1ccc(NC(=O)c2sc3nc(C)nc(N4CCN(c5ccccn5)CC4)c3c2C)c(OC)c1` stands “inactive”; under `Cc1cc(F)ccc1S(=O)(=O)Nc1ccc(C(=O)N(C)Cc2ccco2)cc1`, “inactive”; under `Cc1nc2ccccc2cc1OCc1ccc(F)cc1`, -11.4 (active).
As for `Cc1cccc(N(C(=O)Cc2cccs2)C(C(=O)NC2CCCC2)c2ccsc2)c1` (stereo not given), the B-score result was “inactive”.
Under `CCOC(=O)C1CCCN(C(=O)c2sc3nc(C)nc(N4CCOCC4)c3c2C)C1` (stereo not given) stands “inactive”.
`O=C(NCCc1c[nH]c2ccccc12)c1cc2ccccc2oc1=O`: the B-score entry is “inactive”.
As for `Fc1ccc(Cn2nnnc2C(c2cccs2)N2CCCCCC2)cc1` (stereo not given), the B-score entry is “inactive”.
As for `CC(=O)Nc1ccc(S(=O)(=O)NCCC(=O)N2CCN(c3ccccc3Cl)CC2)cc1`, the B-score result is “inactive”.
Under `O=[N+]([O-])c1ccc(N/N=C2/CCCCC2c2ccccn2)c([N+](=O)[O-])c1` (stereo not given) stands “inactive”.
Take `CCn1cc(C(=O)NCCCN2CCCCCC2)c(=O)c2cc(S(=O)(=O)N3CCc4ccccc4C3)ccc21`: the B-score entry is “inactive”.
On to `CCc1ccc(C(=O)CSc2nnc(C)c(=O)[nH]2)cc1`, for which the B-score entry is “inactive”.
Regarding `CSc1nsc(NC(=O)Nc2ccccc2)n1`, the B-score entry was “inactive”.
Under `COc1ccc(CN(C)C(C)C(=O)NC2CCCc3ccccc32)cc1` (stereo not given) stands “inactive”; under `COc1ccc(-c2cc(C(=O)N(C)CC(=O)Nc3ccccc3Cl)c3ccccc3n2)cc1OC`, “inactive”.
As for `COc1cccc2cc(C(C)N(CCCN3CCOCC3)C(=O)Nc3ccc(Cl)cc3)oc12` (stereo not given), the B-score is -10.2 (active).
For the molecule `CCNC(=O)CC1C(=O)N(c2ccc(OC)cc2)C(=O)N1CCOC` (stereo not given), the B-score entry is “inactive”.
Turning to `CCCC(C)c1nnc(NC(=O)C2CC(=O)N(c3ccc(OCC)cc3)C2)s1` (stereo not given), the B-score result was “inactive”.
For `CCc1nnc(NC(=O)c2cccc(S(=O)(=O)N(C)c3ccc(OC)cc3)c2)s1`, the B-score result was “inactive”.
On to `CC(C)CCNC(=O)C(C)N(C(=O)Cn1nnc(-c2ccc(F)cc2)n1)C1CCCC1` (stereo not given), for which the B-score is -9.19 (active).
With `Cc1[nH]c(C)c(S(=O)(=O)N2CCN(c3cccc(C(F)(F)F)c3)CC2)c1C(=O)N1CCCC1`, the B-score entry was “inactive”.
On to `CCOC(=O)N1CCN(C(=O)c2ccc3c(c2)N(Cc2ccc(C)cc2)CCS3)CC1`, for which the B-score entry was “inactive”.
In the case of `CN(C(=O)Cn1nnc(-c2ccc(F)cc2)n1)C1CCS(=O)(=O)C1` (stereo not given), the B-score result is “inactive”.
To `CC(=O)N1c2ccc(S(=O)(=O)N3CCC(C(=O)N4CCN(c5ccccc5)CC4)CC3)cc2CC1C` (stereo not given) belongs “inactive”; to `COc1cc(C(=O)Nc2oc(-c3ccccc3)c(-c3ccccc3)c2C#N)cc(OC)c1OC`, -10.4 (active).
For the molecule `CCOC(=O)c1cccc(NC(=O)C2CCN(c3ncnc4c3nc3n4CCCCC3)CC2)c1`, the B-score entry is “inactive”.
To `CN1CCN(CCCNC(=O)c2cc3c(=O)oc4ccccc4c3s2)CC1` belongs “inactive”.
Under `CC(C)(C)n1nnnc1C(c1cccs1)N(Cc1cccnc1)CC1CCCO1` (stereo not given) stands “inactive”; under `Cc1cc(OCC(=O)NC2CCN(C)CC2)ccc1[N+](=O)[O-]`, “inactive”; under `CSCc1cc(N(C)C)nc(SCc2ccc(Cl)cc2Cl)n1`, -9.62 (active).
Under `Cc1ccc(SCC(=O)Nc2ccc3c(c2)OCCO3)cc1` stands “inactive”.
For `COc1cccc(COc2ccc(N(C)S(=O)(=O)c3ccccc3)cc2)c1`, the B-score was -13.2 (active).
To `COc1ccccc1N(CCOc1ccccc1)S(=O)(=O)c1ccccc1` belongs -10 (active).
Take `COc1nc(NCc2ccc(Cl)cc2)nc(OC)n1`: the B-score entry was “inactive”.
Under `CNc1ccc([N+](=O)[O-])cc1C(=O)O` stands “inactive”; under `CCOc1ccccc1NC(=O)c1cc(S(=O)(=O)N2CCC3(CC2)OCCO3)ccc1F`, “inactive”.
Turning to `O=C(O)/C=C\C(=O)Nc1ccc(OCc2ccccc2)cc1`, the B-score result is “inactive”.
Regarding `CCc1ccc(N2CC(C(=O)N3CCCCCC3)CC2=O)cc1` (stereo not given), the B-score result was “inactive”.
To `O=C(NCCc1ccccc1)c1ccc2c(c1)N(Cc1ccccc1)CCS2` belongs -11.6 (active); to `Cc1cccc(C(=O)N2CCN(S(=O)(=O)N3CCCCC3)CC2)c1`, “inactive”; to `O=C1Nc2ccc(Br)cc2/C1=N/N=C/C1=C(N2CCOCC2)C(=C\c2ccccc2)/CC1`, “inactive”.
Under `CC(Sc1nnc(CNC(=O)c2ccccc2F)n1C)C(=O)Nc1nccs1` (stereo not given) stands “inactive”; under `Cc1ccc(CN(CC(=O)NCC2CCCO2)S(=O)(=O)c2ccc(C)cc2)cc1` (stereo not given), “inactive”; under `CCc1ccc(OC(C)C(=O)Nc2ccc(S(=O)(=O)Nc3cc(C)on3)cc2)cc1` (stereo not given), “inactive”.
To `CC(C)c1ccccc1OCC(O)CN(CC(O)COc1cccc2ccccc12)C(C)C` (stereo not given) belongs -9.21 (active).
For the molecule `CCOC(=O)c1cccc(NC(=O)CN(c2ccc(C)cc2)S(=O)(=O)c2c(C)noc2C)c1`, the B-score is -8.84 (active).
To `O=C(CSc1nnc2n1CCCN2)c1ccccc1` belongs “inactive”.
To `CS(=O)(=O)N(CC(=O)N1CCc2ccccc2C1)c1ccc(Br)cc1` belongs “inactive”; to `COc1ccccc1NC(=O)Nc1nc(CC(=O)Nc2ccccc2F)cs1`, “inactive”; to `COc1ccc(CC(NC(C)=O)C(=O)N2CCN(C(=O)Nc3cccc(Cl)c3)CC2)cc1OC` (stereo not given), “inactive”.
On to `O=C(NNS(=O)(=O)c1ccccc1C(F)(F)F)c1cc2ncc(C(F)(F)F)cc2s1`, for which the B-score result was “inactive”.
Under `Cc1cc(C)nc(-n2nc(C)cc2NC(=O)c2ccc(F)cc2F)n1` stands “inactive”; under `O=C(CN(CC1CCCO1)C(=O)CNS(=O)(=O)c1ccc(Cl)cc1)NCc1ccccc1` (stereo not given), “inactive”; under `Oc1ccc(/C=N/Nc2nc(-c3ccccc3F)nc3ccccc23)c(O)c1`, -11 (active).
To `COC(=O)[C@@H]1CC(O)CN1C(=O)C12CC3CC(CC(C3)C1)C2` (stereo not given in full) belongs “inactive”; to `Cc1ccc(CSc2nc3[nH]ncc3c(=O)[nH]2)cc1`, “inactive”.
To `COc1cccc(C(=O)NCCSc2ccc(Br)cc2)c1` belongs -8.94 (active); to `Cc1ccc(S(=O)(=O)N(CC(O)CN2C(=O)NC(C)(C)C2=O)c2cccc([N+](=O)[O-])c2)cc1` (stereo not given), “inactive”.
As to `O=C(NCCc1ccccn1)c1nc(Cn2cc([N+](=O)[O-])cn2)no1`, the B-score entry is “inactive”.
Take `Cc1ccc(C(=O)OCC(=O)NC(=O)Cc2ccccc2)c(O)c1`: the B-score result was “inactive”.
Consider `CN(CCNC(=O)c1cc2c(-c3ccccc3F)nn(C)c2s1)C1CCCCC1`, for which the B-score entry is “inactive”.
Under `CCCN=C1NC(=O)C(CC(=O)NCCc2ccc(OC)c(OC)c2)S1` (stereo not given) stands “inactive”; under `COc1cc(/C=N/N2CCN(c3ccccc3)CC2)ccc1OC(C)=O`, “inactive”; under `CCCC(=O)Nc1cccc(NC(=S)NC(=O)C(C)Oc2ccc(Cl)cc2Cl)c1` (stereo not given), “inactive”.
Under `O=C(c1cc(-c2ccc(O)cc2)on1)N1CCCc2ccccc21` stands -9.08 (active).
Under `COc1ccc(-c2nn(C)c(=O)c3ccccc23)cc1CNC(=O)C1CCCCC1` stands “inactive”; under `COc1ccc(-c2nc(CCNC(=O)c3ccc(Br)o3)cs2)cc1`, -10.2 (active).
For `COC(=O)c1cc(C)sc1NC(=O)CC1Nc2ccccc2NC1=O` (stereo not given), the B-score result was “inactive”.
Take `CCOC(=O)CSc1nc2c(c(=O)n(Cc3ccccc3Cl)c(=O)n2C)n1C`: the B-score result is “inactive”.
Consider `Cc1ccc(NC(=S)N2CCCC(c3ccccc3)=N2)cc1`, for which the B-score was -8.89 (active).
To `Cc1ccc(OCCOc2cccc(/C=N/NC(N)=O)c2)cc1` belongs “inactive”; to `COc1ccccc1C(c1nnnn1C(C)(C)C)N1CCN(Cc2ccccc2)CC1` (stereo not given), -8.94 (active).
Under `CC(C)n1c(COc2ccccc2)nc2ccccc21` stands “inactive”; under `O=C(NN=C1CCC(=NNC(=O)c2cccnc2)CC1)c1cccnc1`, “inactive”; under `CC(c1ccccn1)N(CCN(C)C)C(=S)Nc1ccccc1F` (stereo not given), “inactive”.
Regarding `COC(=O)COc1ccc2c(c1C)O/C(=C\c1ccco1)C2=O`, the B-score result was “inactive”.
To `CCC(CC)C(=O)Nc1cc(C(=O)OC)cc(C(=O)OC)c1` belongs “inactive”; to `COc1cccc(/C=N/Nc2cc(C)nc(-c3ccccc3O)n2)c1O`, -11.6 (active).
Under `COc1ccc(N2CCN(CCNC(=O)Nc3cc(Cl)ccc3Cl)CC2)cc1` stands “inactive”.
Turning to `N/C(=N\OC(=O)CCn1cccc(C(F)(F)F)c1=O)c1ccc(OC(F)(F)F)cc1`, the B-score result is “inactive”.
Under `Cc1ccc(C(=O)N/C(=C\c2cn(S(=O)(=O)N(C)C)c3ccccc23)C(=O)N2CCCC2)cc1` stands “inactive”.
Consider `Cc1ccccc1NC(=S)NNC(=O)c1cccc(Br)c1`, for which the B-score result is “inactive”.
To `CCOC(=O)C1CCN(C(=O)C2CCN(S(=O)(=O)CC)CC2)CC1` belongs “inactive”; to `Cc1nc(N)sc1N=Nc1c(C)n(C)n(-c2ccccc2)c1=O`, “inactive”.
